RN4220 kill = S. aureus RN4220 growth inhibition. OD600, 16 h. inhibition, % (concentration not given with the values). 0.33% of 330,000 active. AID 1259311; in the data active means inhibition above about 85%;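 further: plate controls were untreated cells for no effect and reference antibiotic for full effect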
SSB-PriA inh = inhibitors of Klebsiella pneumoniae PriA binding to SSB C-terminal tail; AlphaScreen SSBct-PriA binding, biotinylated peptide; inhibition, % at 33 µM; 0.6% of 430,000 active; AID 1272365; in the data active means inhibition mostly above about 37%, no sharp cut-off; inactive means mostly below about 20%;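 further: plate controls were negative control peptide for no effect and reference peptide for full effect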
Mtb hypoxia rep = inhibitors of hypoxia-regulated fluorescent reporter in Mycobacterium tuberculosis; M. tuberculosis hypoxia-regulated fluorescent reporter, fluorescence; fluorescence inhibition, % (test concentration not listed); 0.1% of 300,000 active; AID 1159583; in the data active means fluorescence inhibition mostly above about 23%, no sharp cut-off; inactive means mostly below about 17%
Sa ugtP lethal = compounds lethal to S. aureus RN4220 ugtP deletion mutant. AID 1259309. OD600 growth, 16 h. 0.54% of 330,000 active. growth inhibition, % (no concentration beside the values); in the data active means growth inhibition above about 68%;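 further: plate controls were untreated wells for no effect and antibiotic for full effect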
CCHF vOTU inh-1 = blocks the CCHF virus ovarian tumor domain protease; CCHFV vOTU protease, Pep-AMC fluorescence; 0.55% of 370,000 active; inhibition, % at 11.5 µM; AID 651958; further: 0% = vehicle wells with enzyme and 100% = no enzyme wells
CCHF vOTU inh-2 = confirmation of CCHF virus vOTU protease inhibitors | inhibition, % at 11.5 µM | AID 686976 | shares compounds with CCHF vOTU inh-1 | Recombinant CCHFV vOTU, Pep-AMC fluorescence | 17% of 1,900 active
* hit, by the source's call. The list is not random: actives were taken first. Their share in the collection is about 1.4%. Unless noted, no stated cut-off is given here; in the data, active means inhibition above about 30%; inactive means the rest.

How did Cn1c(N)c(C(=O)COC(=O)c2ccc([N+](=O)[O-])o2)c(=O)n(C)c1=O do in these assays?
RN4220 kill: 5; SSB-PriA inh: -6; Sa ugtP lethal: 0; CCHF vOTU inh-1: 44*; CCHF vOTU inh-2: -5

How did O=C(Nc1nc(-c2ccccn2)cs1)c1cc2ccccc2o1 do in these assays?
RN4220 kill: 28; SSB-PriA inh: 20; Mtb hypoxia rep: 0; Sa ugtP lethal: 4; CCHF vOTU inh-1: 10

How did CN(C)c1ccc2nc3ccc(=O)cc-3sc2c1 do in these assays?
CCHF vOTU inh-1: 76*; CCHF vOTU inh-2: 50*

What do the screens show for `COc1ccc(-c2cc(-c3ccccc3)[n+](C)c(-c3ccccc3)c2)cc1`?
RN4220 kill: -1; SSB-PriA inh: -13; Mtb hypoxia rep: 23; Sa ugtP lethal: -1; CCHF vOTU inh-1: -24

How did CN(C[C@H]1Cc2ccccc2CO1)C(=O)Cn1cnc2c1c(=O)n(C)c(=O)n2C do in these assays?
SSB-PriA inh: -6

What do the screens show for `Cn1cnnc1SCc1ccc(C(=O)N=Nc2c(O)n(Cc3ccc(Cl)cc3)c3ccccc23)cc1`?
RN4220 kill: 2; SSB-PriA inh: 15; Sa ugtP lethal: -3; CCHF vOTU inh-1: 3

What do the screens show for `COC(=O)CC1=Nc2ccccc2N=C(SCC(=O)Nc2ccc(S(C)(=O)=O)cc2)C1`?
SSB-PriA inh: -1

How did Cn1cccc1C(CNS(=O)(=O)c1ccccc1Cl)N1CCCC1 (centres undefined) do in these assays?
SSB-PriA inh: 7

Results for COc1cccc(-c2cc(=O)[nH][nH]2)c1 ?
RN4220 kill: 8; SSB-PriA inh: -20; Mtb hypoxia rep: 6; Sa ugtP lethal: -2; CCHF vOTU inh-1: 9

How did O=C(NCCN1CCC(c2cccs2)CC1)C(=O)Nc1ccc2c(c1)OCCO2 do in these assays?
SSB-PriA inh: -2

How did Cc1cc(OCC(=O)NNC(=S)NC(=O)c2ccc(Br)o2)ccc1Cl do in these assays?
RN4220 kill: 70; SSB-PriA inh: 1; Mtb hypoxia rep: 10; Sa ugtP lethal: 74; CCHF vOTU inh-1: 36*; CCHF vOTU inh-2: -14

Results for COc1ccc(Cl)cc1Nc1ncnc2c1cnn2-c1ccc(C)c(C)c1 ?
SSB-PriA inh: -15

Results for O=C1C=C(NCc2ccccc2)c2ccccc2C1=O ?
RN4220 kill: 92*; SSB-PriA inh: 5; Mtb hypoxia rep: 12; Sa ugtP lethal: 92*; CCHF vOTU inh-1: 64*; CCHF vOTU inh-2: 89*

How did O=C(NCc1ccncc1)C1Cc2c(-c3ccccc3Oc3ccccc3)ccnc2O1 (centres undefined) do in these assays?
CCHF vOTU inh-1: 32*; CCHF vOTU inh-2: -14

Results for COc1ccc(/C=C2/C(=O)N(c3ccccc3)N=C2C)cc1Br ?
RN4220 kill: -1; SSB-PriA inh: -2; Mtb hypoxia rep: -6; Sa ugtP lethal: -3; CCHF vOTU inh-1: 74*; CCHF vOTU inh-2: 0

What do the screens show for `Cc1ccc(CN(C)C(=O)c2cccc(S(=O)(=O)N3CCN(Cc4ccccc4)CC3)c2)o1`?
RN4220 kill: 0; SSB-PriA inh: 8; Mtb hypoxia rep: 9; Sa ugtP lethal: 1; CCHF vOTU inh-1: 10

How did O=C(Nc1ccon1)c1ccc(N2CCCCC2)c([N+](=O)[O-])c1 do in these assays?
RN4220 kill: 1; SSB-PriA inh: 2; Mtb hypoxia rep: -1; Sa ugtP lethal: 1; CCHF vOTU inh-1: 5

What do the screens show for `CC(C)CNC(=O)C1(C)CCCCCN1Cc1ccccc1-c1ccccc1` (centres undefined)?
CCHF vOTU inh-1: 35*; CCHF vOTU inh-2: 9

How did COC(=O)c1cccc(-c2ccc(C(c3c(C)[nH][nH]c3=O)c3c(C)[nH][nH]c3=O)o2)c1 do in these assays?
RN4220 kill: -9; SSB-PriA inh: 2; Mtb hypoxia rep: -5; Sa ugtP lethal: -23; CCHF vOTU inh-1: 57*; CCHF vOTU inh-2: 3

What do the screens show for `COc1ccccc1N1CCN(C(=O)C2CCN(C(=O)c3ccccc3Cl)CC2)CC1`?
RN4220 kill: 0; SSB-PriA inh: -3; Mtb hypoxia rep: -2; Sa ugtP lethal: 1; CCHF vOTU inh-1: 31*; CCHF vOTU inh-2: -7

Results for O=C1C(Cl)=C(Nc2ccccc2)C(=O)c2ccccc21 ?
RN4220 kill: 56; SSB-PriA inh: 10; Mtb hypoxia rep: -3; Sa ugtP lethal: 20; CCHF vOTU inh-1: 22

Results for COc1ccc(CCC(=O)NC2CCN(c3nccs3)C2)c(OC)c1OC (centres undefined) ?
SSB-PriA inh: 10

How did CO/N=C/c1ccc(Sc2ccccc2N)c([N+](=O)[O-])c1 do in these assays?
CCHF vOTU inh-1: 8

Screening data: PubChem, several laboratories
